Shown are actives, neighbours in structure and some others; about 3.1% of the full set was active somewhere.
ABHD5-PLIN5 inh – inhibitors of human ABHD5-perilipin-5 interaction; Q00G26+Q8WTS1; Split G. princeps luciferase complementation, luminescence, 4 h; inhibition, % at 4 µM; actives 0.78% (n = 360,000);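 active = inhibition above the mean inhibition across every tested compound plus 3 SD, cut at about 22% in these data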;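 also: 0% = DMSO only wells and the 100% control is not disclosed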
HIF-2a block – blocks HIF-2a reporter activity. AID 624352. actives 0.72% (n = 360,000). 786-0 RCC cells HIF-2a reporter, luciferase luminescence, overnight. inhibition, % at 18.8 µM;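 active = inhibition of the luminescence signal of 40% or more relative to plate controls, in a single-dose primary screen at 18.75 µM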
CF NFkB block – blocks PAF-induced NF-kB reporter in cystic fibrosis cells; KKLEB NF-kB-GFP reporter, GFP fluorescence overnight; inhibition, % at 5 µM; actives 0.86% (n = 360,000);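 active = at least 50% inhibition at 5 µM, scaled per plate between neutral and stimulator controls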;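 also: PAF is a Pseudomonas aeruginosa culture filtrate used as stimulus; plate controls were PAF-stimulated DMSO wells for no effect and unstimulated DMSO wells for full effect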
KKLEB cytotox – CF airway cell cytotoxicity counter-screen; KKLEB CF airway cells viability, ATPlite luminescence, overnight; stronger effect = lower value; cells stimulated with P. aeruginosa culture filtrate; activity change (cytotoxicity), % at 5 µM; actives 0.36% (n = 360,000);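 active = corrected activity change at or below -50% at 5 µM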
MITF TRPM1 inh – MITF TRPM1 promoter inhibition in SK-MEL-5 cells; AID 488899; inhibition, % at 12.5 µM; SK-MEL-5 TRPM1 promoter luciferase, 24 h; actives 0.83% (n = 330,000);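 active = mean inhibition across replicates of 60% or more, whatever share of single replicates reaches that level; inconclusive = some that reach 60%, reason not given; inactive = mean inhibition across replicates below 60%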
Peg3 prom inh – Peg3 promoter activity inhibition; actives 1.7% (n = 360,000); AID 588405; inhibition, % at 20 µM; HeLa PEG-Prom luciferase reporter, luminescence, overnight;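 active = inhibition of at least 50% at 20 µM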
Mdm2 MdmX conf – Mdm2/MdmX (human) interaction inhibition, confirmed; shares compounds with HIF-2a block; SaOS-2 split-luciferase Mdm2/MdmX complementation, luminescence; inhibition, % at 8 µM; actives 99% (n = 740); AID 504601;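 active = mean inhibition of the luminescence signal across two replicates at or above 26 percent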
Target sequence (O15151 whole entry, looked up): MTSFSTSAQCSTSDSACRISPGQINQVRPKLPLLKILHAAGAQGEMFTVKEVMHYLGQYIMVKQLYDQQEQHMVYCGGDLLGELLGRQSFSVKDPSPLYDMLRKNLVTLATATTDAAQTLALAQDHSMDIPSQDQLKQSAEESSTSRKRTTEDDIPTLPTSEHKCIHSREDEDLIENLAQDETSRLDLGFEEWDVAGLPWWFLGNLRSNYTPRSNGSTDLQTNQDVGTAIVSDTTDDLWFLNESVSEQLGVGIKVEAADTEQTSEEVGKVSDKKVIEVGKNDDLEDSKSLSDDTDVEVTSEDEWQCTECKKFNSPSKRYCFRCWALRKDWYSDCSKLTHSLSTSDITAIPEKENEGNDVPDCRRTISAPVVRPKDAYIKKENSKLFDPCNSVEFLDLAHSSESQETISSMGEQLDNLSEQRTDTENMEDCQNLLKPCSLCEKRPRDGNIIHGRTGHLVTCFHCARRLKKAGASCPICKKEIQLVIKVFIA
Target sequence (Q00987 whole entry, looked up): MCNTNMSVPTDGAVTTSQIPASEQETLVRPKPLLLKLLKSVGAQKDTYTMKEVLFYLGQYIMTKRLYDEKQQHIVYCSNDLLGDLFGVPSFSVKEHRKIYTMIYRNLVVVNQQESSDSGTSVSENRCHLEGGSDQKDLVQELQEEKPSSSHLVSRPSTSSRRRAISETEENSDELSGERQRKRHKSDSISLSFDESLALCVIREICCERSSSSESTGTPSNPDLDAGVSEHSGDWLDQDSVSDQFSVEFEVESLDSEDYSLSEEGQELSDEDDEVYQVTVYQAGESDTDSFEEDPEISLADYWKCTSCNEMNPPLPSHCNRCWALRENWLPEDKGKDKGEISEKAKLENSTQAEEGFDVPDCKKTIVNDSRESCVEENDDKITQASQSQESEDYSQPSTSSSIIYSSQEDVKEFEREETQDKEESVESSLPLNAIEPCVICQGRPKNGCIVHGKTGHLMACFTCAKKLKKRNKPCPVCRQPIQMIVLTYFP
HIF-2a conf – HIF-2a inhibition, single concentration confirmation | shares compounds with HIF-2a block | 786-0 RCC cells, HIF-2a luciferase reporter luminescence, overnight | inhibition, % at 18.8 µM | actives 56% (n = 1,800) | AID 651580;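 active = mean inhibition across four replicates of at least 40 percent at the single tested concentration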
HIF-1a cs – HIF-1a inhibition counter-screen for HIF-2a hits; actives 72% (n = 1,800); inhibition, % at 18.8 µM; shares compounds with HIF-2a block; MiaPaCa-2 HIF-1a luciferase reporter, desferoxamine, overnight;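 active = mean inhibition of the reporter signal across four replicates at the single tested dose of 50% or more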
* = called active by the depositor; ? = inconclusive; . = no result shown.

SMILES	ABHD5-PLIN5 inh	HIF-2a block	CF NFkB block	KKLEB cytotox	MITF TRPM1 inh	Peg3 prom inh	HIF-2a conf	HIF-1a cs	others
Cc1ccc2ccc(S(=O)(=O)NCc3ccccn3)cc2c1	0.5	-136.3	-6.4	7.0	-33.6	-98.2	.	.
Cc1nc2cc(-c3cccc(F)c3)nn2c(C)c1CCC(=O)NC(C)CCc1ccco1 (stereo not given)	10.6	73.5*	9.8	-12.8	53.0	-0.6	81.7*	72.2*
CCN(CC)c1ccc(/C=N/NC(=O)c2ccc3nc[nH]c3c2)c(O)c1	-0.9	-34.7	11.9	8.4	58.5	20.9	.	.	Mdm2 MdmX conf=82.2*
Cc1nn(Cc2ccc(Cl)cc2Cl)c(C)c1NC(=O)CCl	0.5	15.8	15.0	-2.7	37.9	43.6	.	.	Mdm2 MdmX conf=103.0*
CC(C)n1c(/C=C/[C@@H](O)C[C@@H](O)CC(=O)O)c(-c2ccc(F)cc2)c2ccccc21	-0.8	39.0*	45.5	-3.0	-38.2	27.7	20.1	-38.7
Cc1nc(NCc2ccco2)c2c(C)c(C)sc2n1	8.3	-27.0	3.5	-16.5	54.1	88.1*	.	.	Mdm2 MdmX conf=101.5*
CCOc1ccc(-c2c(C#N)c(N)nc3sc(C(=O)c4ccccc4)c(N)c23)cc1	-4.1	71.8*	11.8	-31.3	7.8	6.6	0.3	63.4*
COc1ccccc1[C@@]1(C)ON(c2ccccc2C(F)(F)F)C1=O	2.2	66.0*	44.8	1.2	15.7	77.2*	24.4	101.5*
Oc1ccc(C[C@H]2CN([C@@H](Cc3ccccc3)CN3CCCC3CN3C(=S)NC[C@@H]3Cc3ccccc3)C(=S)N2CC2CCCCC2)cc1 (stereo not given in full)	-5.2	7.5	.	.	.	.	.	.
Cc1cc(Cl)n2nc(C)c(-c3ccc(Cl)cc3)c2n1	-1.5	66.5*	33.1	-29.6	1.2	103.7*	8.8	100.1*
O=C(c1ccc(Br)c([N+](=O)[O-])c1)N1CCN(Cc2ccccc2)CC1	-4.1	7.8	-11.2	-1.8	14.5	16.8	.	.
Cc1ccc(C(=O)Nc2cccc(C(F)(F)F)c2)cc1Nc1cncnc1	-2.7	9.2	28.8	-2.8	-13.6	18.0	.	.
O=C1CCCCCN1Sc1ccccc1	-32.7	44.3*	12.4	-5.0	10.0	14.3	30.8	8.4
COc1ccc(-n2nc3ccc(N)cc3n2)cc1	-5.1	45.6*	33.1	-7.1	.	-171.5	69.8*	0.1
C[n+]1ccccc1/C=C1\Sc2ccccc2N1CCO	8.9	5.8	-28.8	9.5	-2.3	19.9	.	.
CCOC(=O)C1CCCCN1C(=O)CCc1c(C)nc2cc(-c3ccccc3)nn2c1C (stereo not given)	3.8	74.9*	-18.6	3.4	.	-36.8	85.1*	73.8*
NC(c1ccccc1)c1csc(NC(=O)NCCc2ccccc2)n1 (stereo not given)	-3.0	-1.7	-15.9	2.2	.	10.1	.	.
C=CCNC(=O)COC(=O)c1cc(S(=O)(=O)N2CCCCC2)ccc1Cl	-0.7	7.8	-26.8	7.9	-6.6	5.8	.	.
CC(NS(=O)(=O)c1ccc(Br)cc1F)[C@H](O)c1ccccc1 (stereo not given in full)	-2.4	-6.8	-2.1	-10.5	.	8.7	.	.
COc1ccc(-c2oc3ncn(CCN4CCOCC4)c(=N)c3c2-c2ccc(OC)cc2)cc1	1.5	45.4*	14.2	-24.5	-5.5	38.6	12.3	85.5*
O=C(C#Cc1ccccc1)c1ccc([N+](=O)[O-])cc1	6.5	40.2*	19.7	-3.7	69.0*	108.0*	-2.0	88.9*	Mdm2 MdmX conf=103.0*
CC1Cc2ccccc2N1c1ncnc(N)c1[N+](=O)[O-] (stereo not given)	4.8	34.8	84.7*	-16.9	33.8	17.3	.	.	Mdm2 MdmX conf=102.5*
CCOC(=O)COc1ccc(S(=O)(=O)N2CCN(c3ccccc3F)CC2)cc1	1.8	47.5*	5.9	5.1	3.2	8.8	12.7	-0.7
COC(=O)c1ccccc1NC1=C/C(=N\S(=O)(=O)c2cccs2)c2ccccc2C1=O	-12.5	-28.0	83.1*	-71.6*	77.8*	86.2*	.	.	Mdm2 MdmX conf=96.5*
CN(C)CCCn1cnc2c(c1=N)C(c1ccccc1)c1ccc3ccccc3c1O2 (stereo not given)	17.4	92.6*	-8.2	-27.9	98.8*	108.7*	9.8	105.8*	Mdm2 MdmX conf=103.0*
SMILES	ABHD5-PLIN5 inh	HIF-2a block	CF NFkB block	KKLEB cytotox	MITF TRPM1 inh	Peg3 prom inh	HIF-2a conf	HIF-1a cs	others
COC(=O)C[C@H]1c2ccccc2S(=O)(=O)N1c1cccc(OC)c1	9.4	0.5	3.7	8.8	-10.5	-4.2	.	.
Cc1ccc(S(=O)(=O)Nc2cccc(C(=O)NCCCn3ccnc3)c2)cc1F	11.7	1.0	15.0	5.1	3.9	10.3	.	.
Cn1cc(C(C[N+](=O)[O-])c2ccccc2)c2ccccc21 (stereo not given)	2.6	95.7*	3.3	-6.7	15.8	26.8	4.5	28.8
Cc1cccc(NC2=C(NC(=O)c3ccccc3)C(=O)c3ccccc3C2=O)c1	-7.8	2.4	7.4	2.4	?	8.3	.	.
c1cc(N2CCOCC2)ccc1-c1ccc2nncn2c1	-5.2	38.4*	-5.9	-2.3	.	8.5	17.3	-13.6
Nc1nc(F)nc2c1ncn2[C@@H]1O[C@H](CO)[C@@H](O)[C@H]1O	-1.5	56.7*	81.4*	-28.5	92.8*	94.6*	55.4*	106.6*
O=C(CSc1nccc(=O)[nH]1)Nc1cc(C(F)(F)F)ccc1N1CCOCC1	-5.0	9.0	2.9	-4.1	-7.1	14.7	.	.
Cc1ccc(Oc2ncnc(N)c2[N+](=O)[O-])cc1	14.6	14.2	-7.3	-1.9	-1.9	2.2	.	.
C(=Cc1cccnc1)c1ccncc1	1.4	0.4	33.5	3.2	-16.1	0.9	.	.
O=C(NC(=S)NCc1nc2ccccc2[nH]1)c1ccc(F)cc1	-1.3	-213.4	26.9	-9.7	-26.6	-130.5	.	.
CCOC(=O)c1ccc(N2C(=O)CC(C)(CC)CC2=O)cc1	-9.3	1.6	12.6	-3.8	-12.4	-0.8	.	.
COC(=O)c1cc(=O)n(Cc2cccs2)c(=Nc2ccccc2)s1	17.6	25.4	13.3	-8.5	4.3	23.7	.	.
Fc1ccc(Sc2nc(-c3ccccc3)nnc2C(F)(F)F)cc1	5.9	84.8*	9.4	-5.7	19.4	84.4*	26.3	89.2*
COc1ccc(CCC(=O)NCC(c2ccco2)N2CCc3ccccc32)cc1 (stereo not given)	5.1	7.5	-6.7	4.4	1.2	9.5	.	.
